Compound activity (PubChem)
ssDAF-12 act = activates DAF-12 receptor from parasite S. stercoralis | HEK293 ssDAF-12/GRIP1 lit1-tk-luc reporter, luminescence; % of 3 µM dafachronic acid response | activation, % at 6.8 µM | actives 1% (n = 370,000);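 active = activation above the mean over all tested compounds plus 3 SD, cut at about 0.9% in these data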;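 also: 0% = DMSO-only wells and 100% = 3 µM delta7-dafachronic acid wells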
DAX1 inh-1 = inhibitors of DAX1 repression of SF-1 activated StAR promoter | HEK293T StAR-luciferase reporter, SF-1/DAX-1 repression relief | inhibition, % at 6.8 µM | actives 1.1% (n = 370,000);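 active = inhibition above the mean over all tested compounds plus 3 SD, cut at about 3.6% in these data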;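 also: 0% = DAX-1 cells with DMSO and 100% = cells lacking DAX-1 with DMSO; higher inhibition means more luminescence from relief of DAX-1 repression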
DAX1 inh-2 = inhibits human nuclear receptor DAX1 | AID 504766 | inhibition, % at 6.75 µM | actives 0.99% (n = 340,000) | HEK293 Gal4-DAX1 luciferase reporter, luminescence;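 active = inhibition above the mean over all tested compounds plus 3 SD, cut at about 4.2% in these data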;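 also: 0% = DAX1-transfected cells with DMSO and 100% = empty-vector control cells with DMSO; inhibition shows as a rise in luminescence from relieved DAX1 repression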
Target sequence (P51843 207-470 limits assumed): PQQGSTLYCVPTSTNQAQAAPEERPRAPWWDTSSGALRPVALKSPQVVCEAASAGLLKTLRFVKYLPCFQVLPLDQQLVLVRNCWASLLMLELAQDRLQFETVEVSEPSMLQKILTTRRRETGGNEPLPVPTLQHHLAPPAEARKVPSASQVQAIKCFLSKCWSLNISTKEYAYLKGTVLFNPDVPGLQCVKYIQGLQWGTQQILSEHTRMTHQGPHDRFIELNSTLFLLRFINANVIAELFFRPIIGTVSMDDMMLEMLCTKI
hgDAF12 agonist = agonists of H. glycines DAF-12 nuclear receptor | HEK293 GAL4-hgDAF12 UAS-luciferase reporter, agonist luminescence; normalized to butyrate control | activation, % at 6.8 µM | actives 1.8% (n = 370,000);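 active = activation above a cutoff set at the mean of all screened compounds plus 3 SD, cut at about 10% in these data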;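 also: 0% = DMSO wells and 100% = sodium butyrate wells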
hcDAF-12 act = activates DAF-12 receptor from parasite H. contortus. actives 1.4% (n = 370,000). HEK293 hcDAF-12 lit1-tk-luc reporter, luminescence; 0% DMSO, 100% Δ7-dafachronic acid. AID 652067. activation, % at 6.8 µM;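 active = activation above the mean of all tested compounds plus 3 SD, cut at about 5.5% in these data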;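 also: 100% = response to 3 µM Δ7-dafachronic acid high control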
hgDAF12 conf = confirmation of H. glycines DAF-12 agonists | shares compounds with hgDAF12 agonist | HEK293 GAL4-hgDAF12 luciferase reporter, agonist mode; percent of butyrate response | activation, % at 6.8 µM | actives 80% (n = 3,300) | AID 743050;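 active = mean activation over triplicate wells above the hit cutoff derived from the earlier primary screen, cut at about 11% in these data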;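 also: 0% = DMSO low control and 100% = 2 mM sodium butyrate high control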
LXR ag 2 = counter-screen for DAF-12 agonists: agonists of human LXR-beta; shares compounds with hgDAF12 agonist; HEK293 Gal4-LXR luciferase reporter, 24 h; activation, % at 6.8 µM; 3,300 tested, under 10 active; AID 743051;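 active = mean activation of the triplicate above a set limit carried over from the primary screen, none filed active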
Numbers without * were called inactive; / = no result shown. A selection: hits, their analogues and other compounds. The true share with any hit is near 4.1%.

SMILES	ssDAF-12 act	DAX1 inh-1	DAX1 inh-2	hgDAF12 agonist	hcDAF-12 act	hgDAF12 conf	LXR ag 2
COc1ccc(C2CC(c3ccc4ccccc4c3)=NN2C(=O)CN2CCC(C(N)=O)CC2)cc1 (centres undefined)	-1	3	3	13*	3	5	0
CC1(CCc2ccccc2)NC(=O)N(CC(=O)O)C1=O (centres undefined)	-1	1	3	0	0	/	/
COc1cccc(NC(=O)/C=C/c2ccccc2[N+](=O)[O-])c1	0	3	2	16*	5	16*	1
CCOC(=O)c1ccc2nc(NC(C)=O)sc2c1	-1	2	2	14*	2	13*	1
O=C(NCc1ccccc1)c1ccc(Cl)c(NC2=NC3CS(=O)(=O)CC3S2)c1 (centres undefined)	-1	1	2	7	0	/	/
O=C(NCCc1ccccc1)c1cccc(NC(=O)C2CC2)c1	0	3	2	17*	4	13*	0
Cc1noc(C)c1NC(=O)Nc1ccc2c(c1)C(=O)N(C)[C@H]1CC[C@H](CC(=O)NCc3ccc(Cl)cc3)O[C@@H]1CO2	-1	1	/	0	-2	/	/
CCCCCc1ccc(NC(=O)OCCN2C(=O)CCC23CCC(c2ccccc2)CC3)cc1 (centres undefined)	-1	3	/	3	3	/	/
Cc1cccc(NC(=O)c2ccc(N3CCOCC3)c([N+](=O)[O-])c2)n1	-1	1	2	14*	0	5	0
O=C(Nc1ccc(Cl)cc1F)c1ccccc1Br	-1	4.4*	1	15*	5	14*	1
CC[C@H](CCCc1ccc(F)cc1)CN(Cc1ccc(OC)cc1)S(=O)(=O)c1ccc(C)cc1	-1	-1	/	2	-2	/	/
O=c1[nH]c(Cc2ccccc2)nc2c1oc1ccccc12	-2	0	0	-2	-1	/	/
CC(=O)NC(Cc1ccccc1)C(=O)OCC(=O)c1ccc(Br)cc1 (centres undefined)	-2	0	0	1	0	/	/
CCCCNC(=O)c1cc(-c2ccc(F)cc2)on1	1	0	4	34*	2	42*	1
COC(=O)[C@]12C[C@H](CC(=O)NCc3ccccc3)C(=O)N(Cc3ccc4c(c3)OCO4)C1=C[C@H](C(C)C)O[C@@H]2C1CC1	-1	0	/	2	-1	/	/
COc1ccc(C(=O)Nc2cc(C)on2)c(OC)c1	0	2	0	15*	3	13*	1
CC(C)(C)c1ccc(NC(=O)Nc2ccc(F)cc2)cc1	0	3.6*	/	15*	3	15*	1
Cn1c(=O)c(C(=O)Nc2ccccc2S(N)(=O)=O)c(O)c2ccccc21	0	1	4	7	3	/	/
CC1CC1c1ccc(/C=C(\C#N)C(=O)Nc2ccc(Cl)cc2)o1 (centres undefined)	0	2	1	14*	3	14*	1
O=C(NC1CCCCN(Cc2cccc(Cl)c2)C1=O)c1c(F)cccc1F (centres undefined)	-1	0	/	0	-1	/	/
Cn1c(-c2ccccc2)cc(=O)cc1-c1ccccc1	-1	1	0	1	1	/	/
CCCCN(CC)C(=O)c1cc2cc3ccc(OC)cc3nc2o1	-1	0	0	6	-2	/	/
COC(=O)C1=C(C)N(C)C(=NCc2cccc(C(F)(F)F)c2)NC1c1ccc(F)cc1 (centres undefined)	-1	0	/	4	0	/	/
Cc1cc(C(=O)COC(=O)c2cc(Cl)ccc2N)c(C)n1Cc1ccco1	0	3.7*	1	14*	4	13*	1
O=C(Nc1ccc(Cl)cn1)c1ccc2c(Cl)c3c(nc2c1)CCC3	-1	2	3	15*	2	8	1
CCN(CC)c1ccc(C=N/C(C#N)=C(\N)C#N)cc1	-1	1	1	15*	4	10	0
Cc1ccc(/C=C/C(=O)c2ccc(N3CCOCC3)cc2)s1	-1	0	0	14*	2	9	1
COc1ccc(C2(C)NC(=O)N(CC(=O)Nc3ccc(-c4nc5ccc(C)cc5s4)cc3)C2=O)cc1 (centres undefined)	0	4	/	19*	2	11*	0
